# Assay outcomes from PubChem.
# Only some compounds are listed: those with a hit (about 2.8% of all), similar ones and a draw of the others.
# CtBP-E1A blk: qHTS Assay for Inhibitors of the CtBP/E1A Interaction. AlphaScreen GST-E1A/His-CtBP binding, 1536-well; hits give low values. activity change, % (test concentration not listed). 340,000 tested, 0.49% active; in the data active means activity change below about -65%; inconclusive means mostly about -30% to -63%; further: on the % scale 0 is the no-effect control and ±100 the full control effect
#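 Protein mix (5X: 125 nM each GST-E1A, His-CtBP) was incubated with pinned compound 2 h at 37 deg C in dark, in 50 mM Tris pH 8.0 buffer with 300 mM NaCl. Glutathione donor and nickel acceptor beads followed; AlphaScreen signal read after 1 h.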
# Six1-Eya2 blk: qHTS Assay for Inhibitors of the Six1/Eya2 Interaction. activity change, % (concentration not given with the values). 360,000 tested, 0.56% active. Homeobox protein SIX1 (Homo sapiens) + Protein phosphatase EYA2 (Homo sapiens), …. AlphaScreen GST-Six1/His-Eya2 binding, biochemical; hits give low values; in the data active means activity change below about -65%; inconclusive means mostly about -30% to -63%; further: on the % scale 0 is the no-effect control and ±100 the full control effect
# Target sequence (O00167 whole entry, looked up): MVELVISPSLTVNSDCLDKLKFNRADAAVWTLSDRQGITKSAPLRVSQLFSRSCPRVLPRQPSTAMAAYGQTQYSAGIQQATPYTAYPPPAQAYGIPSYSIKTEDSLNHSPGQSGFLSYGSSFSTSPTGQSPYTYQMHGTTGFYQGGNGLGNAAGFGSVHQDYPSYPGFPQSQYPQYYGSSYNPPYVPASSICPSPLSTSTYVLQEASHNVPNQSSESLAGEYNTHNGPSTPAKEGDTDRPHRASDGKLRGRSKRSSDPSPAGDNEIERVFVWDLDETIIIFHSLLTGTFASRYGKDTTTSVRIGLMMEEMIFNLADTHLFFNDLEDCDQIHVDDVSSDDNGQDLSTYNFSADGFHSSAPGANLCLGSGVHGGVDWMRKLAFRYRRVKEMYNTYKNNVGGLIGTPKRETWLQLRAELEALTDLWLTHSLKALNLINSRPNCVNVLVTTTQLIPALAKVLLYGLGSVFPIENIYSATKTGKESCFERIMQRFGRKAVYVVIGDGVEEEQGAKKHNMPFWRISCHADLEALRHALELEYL
# Target sequence (Q15475 whole entry, looked up): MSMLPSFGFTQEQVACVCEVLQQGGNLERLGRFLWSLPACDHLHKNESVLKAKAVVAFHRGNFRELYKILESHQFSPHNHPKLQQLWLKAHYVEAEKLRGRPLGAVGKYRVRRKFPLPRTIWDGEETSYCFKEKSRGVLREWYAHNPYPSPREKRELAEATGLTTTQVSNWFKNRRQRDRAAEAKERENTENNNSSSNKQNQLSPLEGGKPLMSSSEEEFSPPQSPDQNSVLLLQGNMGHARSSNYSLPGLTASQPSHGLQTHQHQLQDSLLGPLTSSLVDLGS
#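 AlphaScreen with GST-Six1 and His-Eya2 (5X mix: 250 nM and 500 nM), glutathione donor and nickel acceptor beads; buffer 50 mM Tris pH 8.0, 300 mM NaCl, 1 mM TCEP; 1 h at 37 C in the dark.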
# HepG2 tox: qHTS for Inhibitors of TGF-b: Cytotox Counterscreen. HepG2 CAGA-GFP viability, ATP luminescence, 18 h. Potency, µM (doses to about 46.1 µM), for the others: top-dose activity change, negative = cytotoxicity, usual class: cytotoxic. 410,000 tested, 0.76% active; further: potency means the concentration at half of the fitted maximal effect
#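 HepG2 CAGA-GFP cells (1000/well, DMEM with 1% FBS) received compound, then TGF-beta at 500 pg/mL final, and were incubated 18 hours at 37 degrees C. Viability was read by CellTiter-Glo luminescence. Media-only wells were set as complete cell-killing and DMSO as no toxicity.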
# ATXN viability: Viability Counterscreen for Primary qHTS for Inhibitors of ATXN expression. 400,000 tested, 0.49% active. AID 651635, 2014. S2 cells (HEK-293 line with an ATXN2-luciferase reporter) viability, CellTiter-Fluor protease fluorescence, 24 h. Potency, µM (titrated, usually from 56.7 µM), hits mostly cytotoxic; further: potency means the concentration at half of the fitted maximal effect; nearly all actives have a fitted effect of over 40% in size
# ATXN2 expr inh: Primary qHTS for Inhibitors of ATXN expression. HEK-293 ATXN2-luciferase reporter, luminescence, 24 h. Potency, µM (series often up to 57 µM), without a hit: top-dose activity change, negative = inhibition, hits mostly inhibitors. 360,000 tested, 0.72% active; further: potency means the concentration at half of the fitted maximal effect; on the % scale 0 is the no-effect control and ±100 the full control effect; nearly all actives have a fitted effect of over 55% in size
#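 qHTS (up to 57 uM final) was run with 24 h compound exposure of reporter cells at 37 °C. Each well was multiplexed: SteadyGlo luminescence measured ATXN2-luciferase expression after a fluorogenic Gly-Phe-AFC viability readout (25 uM final).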
# TGFb SMAD3 inh: qHTS for Inhibitors of TGF-b; Potency, µM (top dose mostly 46.1 µM), for inactives: at the top dose activity, negative = inhibition, usual class: inhibitors; HepG2 CAGA-GFP TGF-b/SMAD3 reporter, GFP fluorescence, 18 h; TGF-beta stimulated, 500 pg/mL final; 410,000 tested, 1.2% active; AID 588855, 2011; further: potency means the concentration at half of the fitted maximal effect; on the % scale 0 is the no-effect control and ±100 the full control effect; nearly all actives have a fitted effect of over 65% in size
#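 HEPG2 CAGA-GFP cells (1000/well, DMEM with 1% FBS) were pre-incubated 2 h at 37 degrees C, given compound by pin tool, then stimulated with TGF-beta at 500 pg/mL final for 18 h before per-cell GFP fluorescence imaging.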
# Starred values were filed as active, the others as inactive; i = inactive; ? = inconclusive; / = not tested or not shown. Unless noted, the call rests on the fitted dose curve; in most records, active means well fitted curve in the direction sought with a large enough effect; inconclusive means small, poorly fitted or top-dose-only effect, or another doubt; inactive means no such curve, though single readings can be large; an effect the other way counts as inactive or inconclusive.
SMILES,CtBP-E1A blk,Six1-Eya2 blk,HepG2 tox,ATXN viability,ATXN2 expr inh,TGFb SMAD3 inh
O=S(=O)(c1ccccc1)c1nnn2c1nc(NCc1ccccc1)c1sccc12,/,/,3%,/,/,56%
Cc1cc(=O)oc2c(N)nccc12,?,?,-112%,35µM*,?,?
CC(C)(C)NC(=S)Nc1ccc(Br)cc1,6,1,-1%,i,15%,-20%
COc1cc(CNCCc2c[nH]c3ccccc23)ccc1OCc1ccccc1F,11,?,13µM*,?,?,?
CC1(C)N=C(N)N=C(N)N1c1cccc(C#N)c1,5,4,2µM*,i,-10%,-9%
Cc1noc2ncnc(Sc3c(Cl)cccc3Cl)c12,-4,9,11µM*,i,7%,?
COc1c(Cl)cc(Cl)cc1/C=C/C(=O)c1ccc(NC(=O)c2cccs2)cc1,1,-2,-98%,16µM*,13µM*,?
O=[N+]([O-])c1ccc2[nH]c(O)c(N=NC(=S)Nc3cccnc3)c2c1,-88*,-80*,-4%,i,0%,-19%
O=C(Nc1cc(C(F)(F)F)ccc1Cl)c1cnn(-c2ccccc2)c1-n1cccc1,/,/,-24%,/,/,?
O=C(Cn1c(SCC(=O)Nc2ccc(F)cc2)nc2ccccc21)NCc1ccc(Cl)cc1,/,/,-98%,?,-27%,13µM*
CCOC(=O)c1c2c(n(-c3ccc(OC)cc3)c1C)C(=O)C(=O)c1ccccc1-2,0,?,3.2µM*,8.9µM*,8.9µM*,?
Oc1cc(Nc2ccccc2)cc2cccnc12,/,/,11µM*,?,32µM*,32µM*
Oc1c(Cl)cc(Cl)cc1Sc1cc(Cl)cc(Cl)c1O,/,/,/,i,1%,/
CC1(Cc2ccc(C(F)(F)F)o2)C(=O)Nc2ccc(-c3cccc(C(F)(F)F)c3)cc21 (configuration not stated),-7,3,18µM*,i,?,14µM*
CNC(=O)c1cc(Oc2ccc(NC(=O)Nc3cc(C(C)(C)C)nn3-c3ccc4ncccc4c3)c(F)c2)ccn1,/,/,/,/,1.4µM*,/
CCN(CC)C1CCN(C(=O)c2cnn(-c3ncc4c(n3)-c3ccccc3CCC4)c2COC)C1 (configuration not stated),/,/,/,i,/,/
Cc1ccc(NC(=S)N(CCCN2CCCC2)Cc2cccn2Cc2ccc(Cl)cc2)cc1C,-7,-23,11µM*,i,-25%,18µM*
CCOc1ccc(NC(=O)c2c(NC(=O)c3ccccc3F)sc3c2CCC3)cc1,/,/,-2%,i,1%,7%
Cc1ccc2c(CNCc3ccc(C)o3)c(C(=O)O)n(Cc3ccc(F)cc3)c2c1,/,/,-45%,/,?,-29%
CC(C)C[C@H](NC(=O)CNC(=O)c1cc(Cl)ccc1Cl)B(O)O,/,/,/,/,0.31µM*,/
Cc1ccnc(NC(=O)c2ccc(OCC3CCCO3)cc2)c1 (configuration not stated),2,4,-53%,i,5.6µM*,2%
COC(=O)CSc1nnc(-c2sc3ccccc3c2Cl)o1,-3,7,-14%,i,22µM*,1%
CCCCC(=O)OCC(=O)[C@H]1[C@H](C)C[C@H]2[C@@H]3C[C@H](F)C4=CC(=O)C=C[C@]4(C)[C@@]3(F)[C@@H](O)C[C@@]21C,/,/,/,i,-14%,/
Cc1ccc2cc(CNCc3cccc4ccccc34)c(N3CCC(O)CC3)nc2c1,/,/,/,i,/,/
Nc1cc(=O)nc(SCC(=O)Nc2cccc(Cl)c2)n1CCc1ccccc1,/,/,-28%,i,-6%,11%
SMILES,CtBP-E1A blk,Six1-Eya2 blk,HepG2 tox,ATXN viability,ATXN2 expr inh,TGFb SMAD3 inh
O=C(c1ccccc1)c1nn(-c2ccccc2)c(=O)cc1C(F)(F)F,-75*,?,1%,i,?,1%
C=CCN=C1NN=C(c2cc(C)n(CC=C)c2C)CS1,-7,-10,-14%,i,27µM*,-19%
CCn1c(=O)c2cc(C(=O)Nc3cc(F)ccc3F)sc2c2ccccc21,/,/,-29%,i,-6%,1%
COCCNC(=O)C1CCCN(C(=O)/C=C/c2ccccc2)CC1 (configuration not stated),6,5,-1%,i,9%,6%
CC[C@H](NC(=O)[C@H](C)NC)C(=O)N1C[C@@H](O)C[C@H]1Cc1c(-c2[nH]c3cc(F)ccc3c2C[C@H]2C[C@H](O)CN2C(=O)[C@H](CC)NC(=O)[C@H](C)NC)[nH]c2cc(F)ccc12,/,/,/,/,-6%,/
C[C@H]1C[C@@H]2[C@H]([C@@H](O)C[C@@]3(C)[C@H]2CC[C@]3(O)C(=O)COC(=O)CCC(=O)O)[C@@]2(C)C=CC(=O)C=C12,/,/,/,i,/,/
COc1ccc(-c2cc(C(=O)Oc3cccc(C)c3C)c3ccccc3n2)cc1,/,/,-30%,/,/,-18%
CC(C)(C)C1CCC(OCC(O)CN2CCN(Cc3ccccc3)CC2)CC1 (configuration not stated),-21,-10,11µM*,?,0%,?
CC1CCCN(C(=O)CSc2c3c(nc4cc(Cl)ccc24)CCCC3)C1 (configuration not stated),/,/,-31%,/,/,?
O=[N+]([O-])c1ccc(/C=N/n2cnc3ccccc32)s1,-3,2,8.9µM*,/,?,?
COc1ccc(-c2cc3nc(CCl)[nH]c(=O)c3s2)cc1,-1,-17,22µM*,i,13µM*,?
CC(=O)c1ccc(-c2ccc3c4c(ccc3c2)OC(CNC(=O)[C@@H]2CCCN2C(C)=O)C4)s1 (some centres not stated),/,/,/,i,/,/
Cc1ccc(CN(Cc2ccco2)C(=O)c2oc3ccc(C)cc3c2C)cc1,/,/,-27%,i,4%,?
O=C(NCC[C@H]1CC[C@@H](NC(=O)C2CCOCC2)[C@@H](CO)O1)Nc1ccc(Cl)cc1,0,0,/,/,/,/
O=C1Nc2cc(C(=O)NCCN3CCCCCC3)ccc2S/C1=C\c1ccccc1,/,-17,14µM*,?,/,?
C=C1C(=O)OC2C=C(C)CCC=C(C)CCC12 (configuration not stated),/,/,/,/,-4%,/
COc1cccc(NC(=O)N2CCN(c3nc(-c4cccc(OC)c4)cs3)CC2)c1,/,-24,-36%,14µM*,/,?
